{"source": "PubChem BioAssay (EPA / NIEHS)", "note": "Several values for one entry are separate records, joined by “and”; a condition that tells them apart may be missing. Equal entries are not always repeated. Records with an inconclusive call do not appear. Some structures have more than one record in an assay (separate samples or runs), and their calls can disagree. Activity calls are given as the source filed them. The calls were made as follows: active = hit-call score of the fitted dose curve at least 0.9, where 1 is the maximum; inconclusive = response in the unintended direction; inactive = score below 0.9.", "data": [{"system": "frog Estrogen Receptor (ER), gene 398734", "experiment": "ATG_frER1_XSP2: Attagene TRANS-FACTORIAL Multi-Species (XSP2) HepG2 Assay for frog Estrogen Receptor (ER) (AID 2283821);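 also: hits raise reporter mRNA above DMSO baseline so potency means agonist or activator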", "description": "ATG_XSP2_multi-species_TRANS is a cell-based, multiplexed assay created by modifying the existing Attagene TRANS-FACTORIAL system to include a panel of nuclear receptors from some or all the following species: human (Homo sapiens), mouse (Mus musculus), frog (Xenopus laevis), zebrafish (Danio rerio), chicken (Gallus gallus), and turtle (Chrysemys picta). The ECOTOX-FACTORIAL format uses HepG2, a human liver cell line, with measurements taken at 24 hours after chemical dosing in a 24-well plate. Xsp2 included 3 nM 6-alpha-fluorotestosterone and 1.5 nM norgestrel to stimulate the androgen receptor.ATG_frER1_XSP2 is one of 29 assay components measured or calculated from the ATG_XSP2_multi-species_TRANS assay. It is designed to make measurements of mRNA induction, a form of inducible reporter, as detected with fluorescence intensity signals by Reverse transcription polymerase chain reaction (RT-PCR) and Capillary electrophoresis technology.The assay endpoint ATG_frER1_XSP2 was analyzed in the positive analysis fitting direction relative to DMSO as the negative control and baseline of activity. Using a type of inducible reporter, measures of mRNA for gain-of-signal activity can be used to understand the reporter gene at the transcription factor-level as they relate to the gene ER. Furthermore, this assay endpoint can be referred to as a primary readout, because this assay has produced multiple assay endpoints where this one serves a reporter gene function. To generalize the intended target to other relatable targets, this assay endpoint is annotated to the nuclear receptor intended target family, where the subfamily is steroidal.\nHuman liver HepG2 cells are transiently transfected with multiple reporter transcription units (MRTUs) in 6-well plates using FuGene 6 reagent (Roche; 3 ml FuGene/1 mg DNA). The MRTU constructs are regulated by a cis-regulating element (promoter). […] A major difference between the CIS and TRANS system is that in CIS activities of endogenous TFs are measured, whereas the TRANS assay evaluates changes in activities of exogenous, chimeric NR-Gal4 proteins. […] At the end of 24 hour incubation, total RNA was isolated using TriZol reagent (Invitrogen). The isolated RNA is then reverse-transcribed using oligo(dT) primer and Mo-MLV reverse transcriptase (Invitrogen) with DNAse I (Ambion) treatment for 30 min. The one-tenth of the produced cDNA was amplified by PCR using Taq DNA polymerase (Invitrogen) and two reporter sequence-specific primers. The PCR products were fluorescently labeled by primer extension with 6-arboxyfluorescein (6-FAM) 5'-labeled reporter sequence-specific primer (2 min at 95 C, 20 s at 68 C and 10 min at 72 C) and these products were digested with 5U of HpaI (New England Biolabs) for 2h at 37 C. The fragments were purified using Qiaquick PCR columns (Qiagen), analyzed on an ABI 3130xL genetic analyzer (Applied Biosystems) with peak positions identified by using a set of X-rhodamine (ROX)-labeled MapMarker1000 molecular weight standards (BioVentures). The raw capillary electrophoresis data was processed using Attagraph software (Attagene).", "values": [{"smiles": "Clc1ccc(C(c2ccccc2Cl)C(Cl)(Cl)Cl)cc1", "note": "(stereo not drawn)", "AC50": "858 nM (active)"}, {"smiles": "CC(C)(O)C(=O)Nc1ccc([N+](=O)[O-])c(C(F)(F)F)c1", "outcome": "inactive"}, {"smiles": "c1cc2ccc3cccc4ccc(c1)c2c34", "AC50": "39.9 µM (active) and 19.8 µM (active)"}, {"smiles": "C[C@]12CCC(=O)C=C1CC[C@@H]1[C@@H]2CC[C@]2(C)C(=O)CC[C@@H]12", "AC50": "19.2 nM (active) and 24 nM (active)"}, {"smiles": "Cc1cc(-c2ccc(N)c(C)c2)ccc1N", "outcome": "inactive"}, {"smiles": "CC(C)(c1ccccc1)c1ccc(O)cc1", "AC50": "992 nM (active)"}, {"smiles": "CC(c1ccc(O)cc1)(c1ccc(O)cc1)c1ccc(O)cc1", "outcome": "inactive"}, {"smiles": "Oc1ccc(C(c2ccc(O)cc2)(C(F)(F)F)C(F)(F)F)cc1", "outcome": "inactive", "AC50": "7870 nM (active)"}, {"smiles": "C[C@]12CCC(=O)C=C1CC[C@@H]1[C@@H]2CC[C@@]2(C)[C@H]1CC[C@]2(C)O", "AC50": "2.25 nM (active)"}, {"smiles": "CCC(=O)O[C@H]1CC[C@H]2[C@@H]3CCC4=CC(=O)CC[C@]4(C)[C@H]3CC[C@]12C", "AC50": "10.9 nM (active) and 4.11 nM (active)"}, {"smiles": "ClC(Cl)=C(c1ccc(Cl)cc1)c1ccc(Cl)cc1", "outcome": "inactive"}, {"smiles": "CCOC(=O)C(O)(c1ccc(Cl)cc1)c1ccc(Cl)cc1", "outcome": "inactive"}]}]}
